Results taken from PubChem BioAssay (NCATS).
Results filed as inconclusive are left out. The source made the active and inactive calls. Unless noted, the call rests on the fitted dose curve; in most records, active means well fitted curve in the direction sought with a large enough effect; inconclusive means small, poorly fitted or top-dose-only effect, or another doubt; inactive means no such curve, though single readings can be large; an effect the other way counts as inactive or inconclusive.

What was measured:
[1] = Cell Viability - LYMP2-001 (AID 921); settings: LYMP2-001 lymphoblastoid cell viability; series mostly up to 92.2 µM;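 further: cells exposed to compound for 24 h at 37 °C; nearly all actives have a fitted effect of over 70% in size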
In short: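 Steps: seed 2500 lymphoblastoid cells/well; 5 hr, 37 C; add compound; 24 hr, 37 C; CellTiter-Glo reagent, 30 min room temperature; read luminescence. Concentration-response modeled by Hill equation for AC50.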

[2] = MultiTox-Fluor Cytotoxicity Assay - LYMP1-001 - Dead Cells (AID 946); settings: LYMP1-001 lymphoblastoid cells, dead-cell protease fluorescence; series mostly up to 92.2 µM;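 further: cells exposed to compound for 16 h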
In short: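 AC50 from Hill fit of concentration-response; data normalized to DMSO (basal) and 15 uM tetraoctylammonium bromide (100%). LYMP1-001 lymphoblastoid cells, 2500/well, 16 hr compound at 37 C; dead-cell protease fluorescence, Ex/Em 485/520.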

[3] = MultiTox-Fluor Cytotoxicity Assay - LYMP1-001 - Live Cells (AID 947); settings: LYMP1-001 lymphoblastoid cells, live-cell protease fluorescence viability; series mostly up to 92.2 µM
[4] = Cell Viability - LYMP1-002 - Assay at 16 hr (AID 948); settings: LYMP1-002 lymphoblastoid cell viability; series mostly up to 92.2 µM
In short: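 Seed 2500 LYMP1-002 cells per well in complete medium and hold 5 hr at 37 C. Add compound across a concentration series and incubate 16 hr at 37 C. Add CellTiter-Glo, wait 30 min at room temperature, read luminescence.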

[5] = MultiTox-Fluor Cytotoxicity Assay - LYMP1-002 - Live Cells (AID 955); settings: LYMP1-002 lymphoblastoid live-cell protease fluorescence viability; series mostly up to 46.1 µM;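 further: cells exposed to compound for 16 hours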
In short: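 Cells were seeded at 2500 per well and incubated 5 hr. Compounds were then added for 16 hr at 37 C, followed by MultiTox-Fluor reagent for 60 min at room temperature and fluorescence reading of viable-cell protease signal.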

[6] = target: Muscarinic acetylcholine receptor M1 (Rattus norvegicus) (UniProt P08482); experiment: qHTS Assay for Antagonists of Acetylcholine Muscarinic M1 Receptor: Kinetic Measurement of Intracellular Calcium Response (AID 943); settings: M1-expressing cells, kinetic intracellular calcium fluorescence; series mostly up to 35.3 µM;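 further: Fluo-4 calcium signal as peak divided by basal fluorescence over 4 min; nearly all actives have a fitted effect of over 75% in size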
Muscarinic acetylcholine receptor M1 (Rattus norvegicus), sequence (P08482 whole entry, looked up): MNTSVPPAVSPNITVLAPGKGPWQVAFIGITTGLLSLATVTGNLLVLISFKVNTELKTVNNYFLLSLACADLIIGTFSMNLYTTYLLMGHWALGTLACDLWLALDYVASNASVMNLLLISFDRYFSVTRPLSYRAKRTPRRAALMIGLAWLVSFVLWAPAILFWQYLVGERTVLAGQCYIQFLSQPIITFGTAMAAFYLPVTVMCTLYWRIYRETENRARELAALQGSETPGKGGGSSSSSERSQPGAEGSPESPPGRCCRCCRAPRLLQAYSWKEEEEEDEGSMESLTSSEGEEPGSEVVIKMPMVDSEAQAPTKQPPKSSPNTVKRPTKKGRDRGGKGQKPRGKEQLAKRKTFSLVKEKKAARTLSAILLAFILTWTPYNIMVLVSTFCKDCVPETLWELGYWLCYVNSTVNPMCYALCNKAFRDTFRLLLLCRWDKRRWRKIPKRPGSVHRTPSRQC
In short: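 Antagonism is measured as inhibition of the carbachol-evoked calcium rise in CHO cells transfected with rat M1. Cells are dye-loaded, exposed to compound for 10 min, then stimulated with 100 nM carbachol (EC80).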

[7] = target: Muscarinic acetylcholine receptor M1 (Rattus norvegicus) (UniProt P08482); experiment: qHTS Assay for Antagonists of Acetylcholine Muscarinic M1 Receptor: Measurement of IP-One Response (AID 944); settings: CHO-M1 cells, IP-One HTRF, antagonist mode; series mostly up to 46.1 µM; further: nearly all actives have a fitted effect of over 75% in size
From the text: NIH Molecular Libraries Screening Centers Network [MLSCN]
NIH Chemical Genomics Center [NCGC]
Acetylcholine muscarinic M1 receptor is a G-protein coupled receptor (GPCR) coupling to the Gq G protein. It is mainly expressed in brain and functionally related to the learning and memory processes. The agonists of this receptor have the potential for the treatment of Alzheimer's disease and cognitive impairments associated with Schizophrenia.
Upon an activation of the M1 receptor, phosholipase C (PLC) is activated to produce inositol 1,4,5-trisphosphate (IP3) and diacyl glycerol (DAG). […] For compound screen, the changes in intracellular free Ca2+ concentration can be measured by the fluorescence calcium dye such as Fura-2, Fluo-3 and Fluo-4 with a fluorescence kinetic plate reader. IP1 or total IPs including IP1, IP2 and IP3 are usually measured as an alternative method for assessing the function of Gq-coupled GPCRs. We have applied a time-resolved fluorescence based (TR-FRET) IP1 assay in which an IP1 specific antibody is used to detect the labeled IP1 tracer. […]
The resuspended frozen cells were plated at 3 ul/well with 2000 cells in the black, tissue culture treated, clear bottom 1536-well plates. […] After 10 min incubation at the room temperature, the assay plates were measured in the HTRF detection mode in ViewLux plate reader (Ex=337 nm. Em(1)=620 and Em(2)=665 nm) […]

[8] = target: Pyruvate kinase (Leishmania mexicana) (UniProt Q27686); experiment: qHTS Validation Assay for Inhibitors of Leishmania Mexicana Pyruvate Kinase (AID 945); settings: purified L. mexicana pyruvate kinase, enzyme activity, E451W mutant enzyme; series mostly up to 57.5 µM
Pyruvate kinase (Leishmania mexicana), sequence (Q27686 2-499 E452W): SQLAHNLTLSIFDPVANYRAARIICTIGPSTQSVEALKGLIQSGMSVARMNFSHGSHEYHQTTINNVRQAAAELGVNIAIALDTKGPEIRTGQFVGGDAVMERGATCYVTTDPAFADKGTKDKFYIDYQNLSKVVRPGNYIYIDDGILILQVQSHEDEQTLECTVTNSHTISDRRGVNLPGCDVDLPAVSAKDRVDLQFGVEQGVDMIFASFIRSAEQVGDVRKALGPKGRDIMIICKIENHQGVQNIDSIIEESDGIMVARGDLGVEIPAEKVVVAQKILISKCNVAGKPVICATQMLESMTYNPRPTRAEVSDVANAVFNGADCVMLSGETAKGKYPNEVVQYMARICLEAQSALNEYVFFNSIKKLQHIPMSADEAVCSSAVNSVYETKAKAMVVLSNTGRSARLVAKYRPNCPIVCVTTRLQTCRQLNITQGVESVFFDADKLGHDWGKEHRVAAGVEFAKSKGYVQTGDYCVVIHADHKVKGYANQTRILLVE
In short: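 LmPYK E451W 0.2 nM; 0.5 mM PEP, 0.1 mM ADP, 7 mM MgCl2, 50 mM KCl, imidazole pH 7.2, 0.01% Tween 20, 0.05% BSA; 1 h RT; PKLight luminescence; DMSO-normalized.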

[9] = target: Pyruvate kinase PKM (Homo sapiens) (UniProt P14618); experiment: qHTS Assay for Activators of Human Muscle Pyruvate Kinase (AID 954; active means well fitted curve in the direction sought with a large enough effect, not every such curve was filed as active); settings: purified human muscle pyruvate kinase, luciferase-coupled luminescence, 1 h; series mostly up to 57.5 µM
Pyruvate kinase PKM (Homo sapiens), sequence (P14618 whole entry, looked up): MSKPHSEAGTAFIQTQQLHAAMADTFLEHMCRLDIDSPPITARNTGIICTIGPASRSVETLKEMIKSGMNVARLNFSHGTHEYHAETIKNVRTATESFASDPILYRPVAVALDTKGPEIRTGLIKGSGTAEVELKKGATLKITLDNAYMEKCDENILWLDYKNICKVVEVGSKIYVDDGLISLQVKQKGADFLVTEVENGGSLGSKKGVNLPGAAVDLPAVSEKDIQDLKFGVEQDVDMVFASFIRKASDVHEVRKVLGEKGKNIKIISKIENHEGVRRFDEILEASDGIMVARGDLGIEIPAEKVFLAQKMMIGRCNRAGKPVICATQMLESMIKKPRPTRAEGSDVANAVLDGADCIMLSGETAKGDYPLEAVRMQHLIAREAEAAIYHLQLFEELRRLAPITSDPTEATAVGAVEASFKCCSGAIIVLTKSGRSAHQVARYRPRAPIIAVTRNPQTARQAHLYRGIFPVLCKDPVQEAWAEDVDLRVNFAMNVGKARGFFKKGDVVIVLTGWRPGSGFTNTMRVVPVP
In short: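 A coupled luminescent readout tracked ATP made from ADP by purified PKM2. Final conditions included 0.1 nM enzyme, PEP and ADP at 0.5 and 0.1 mM, pH 7.2 imidazole buffer with BSA, and a one-hour room-temperature reaction.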

[10] = Confirmation and Secondary Assay for Modulators of Hemoglobin Beta Chain Splicing at IVS2 705 locus (AID 930); settings: HeLa EGFP-705 splicing reporter, GFP fluorescence, 48 h; series mostly up to 46.1 µM;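 further: HeLa cells stably expressing the EGFP-705 splicing reporter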
In short: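 HeLa cells stably carrying EGFP interrupted by mutant beta-globin IVS2-705 intron (CMV-driven) were seeded at 500 cells/well, treated next day with compound for 2 days at 37C; corrected splicing restores EGFP, read as total peak GFP intensity per well.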

Measured: outcome

C=C1C[C@]23C[C@@]1(O)CC[C@H]2[C@@]12C=C[C@H](O)[C@@](C)(C(=O)O1)[C@H]2[C@@H]3C(=O)O
inactive: [1] | [2] | [3] | [4] | [5]

CC(C)C[C@H](NC(=O)[C@@H]1O[C@H]1C(=O)O)C(=O)NCCCCN=C(N)N
inactive: [6] | [7] | [8] | [9]

C[C@]1(C2CCCC2)Cc2cc(OCC(=O)O)c(Cl)c(Cl)c2C1=O
inactive: [6] | [7] | [8] | [9]

COc1ccc(CCC(=O)c2c(O)cc(O[C@@H]3O[C@H](CO)[C@@H](O)[C@H](O)[C@H]3O[C@@H]3O[C@@H](C)[C@H](O)[C@@H](O)[C@H]3O)cc2O)cc1O
inactive: [1] | [2] | [3] | [4] | [5]

O=C(/C=C/C=C/c1ccc2c(c1)OCO2)N1CCCCC1
inactive: [10]

CCOC(=O)C(CCc1ccccc1)NC(C)C(=O)N1Cc2ccccc2CC1C(=O)O (stereo not given)
inactive: [10]
